Consider 14 compounds from PubChem BioAssay (NCI).

Structures are written as SMILES. This is part of a sample that, as a whole, favours compounds with a hit. Of some 83,000 tested, about 20% had one in any assay.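 Testing used 96-well plates and a 48-hour single-concentration exposure. Example: -40 means 40% of the starting cells died.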 Values without a mark were called inactive. The source made the active and inactive calls. How the source made its calls: active means growth percent below 10; inactive means the rest.

Some test systems named below: K-562 leukemia; MALME-3M melanoma; MDA-MB-231 breast; RXF 393 renal; SF-268 CNS; SF-295 CNS; SF-539 CNS; UACC-257 melanoma; M14 melanoma; HCT-15 colon.
Common to all, as to experiment: NCI-60 one-dose screen, 48 h (100 = growth as untreated, 0 = no growth, -100 = all killed)
Common to all, as to details: 10 µM

As for `COc1cc2cc3c(nc2cc1OC)CCN3Cc1ccc(NC(=O)c2ccc(Cl)c(C(F)(F)F)c2)cc1`, the growth was 94.7% in the test on K-562 leukemia; 68.8% in the test on MALME-3M melanoma; 85.4% with MDA-MB-231 breast; 94.5% in the test on RXF 393 renal; 102% with SF-268 CNS; 92.8% with SF-295 CNS. Further, the growth is 81.1% with SF-539 CNS, 86.6% in the test with UACC-257 melanoma, 104% in the test on M14 melanoma and 95.8% in the test on HCT-15 colon.
In the case of `CCOCCOCCOCCOCCOCCOCCOCCOCCOCCO` (tested in a mixture with another compound), the growth in the test with K-562 leukemia is 4.03% (active); in the test on MALME-3M melanoma, 0.836% (active); in the test with MDA-MB-231 breast, 10.5%; with RXF 393 renal it was 37.3%; with SF-268 CNS, 21.8%; in the test on SF-295 CNS, -29.2% (active). For the same compound, the growth is -10.1% (active) in the test with SF-539 CNS, -7.19% (active) in the test with UACC-257 melanoma, 10.8% in the test on M14 melanoma and 22.1% in the test on HCT-15 colon.
For the compound `c1ccc([I+]c2ccccc2)cc1`, the growth was 42.2% in the test with K-562 leukemia; 50.5% with MALME-3M melanoma; 87.6% in the test with MDA-MB-231 breast; 60.4% in the test on RXF 393 renal; 55.7% in the test on SF-268 CNS; 81% with SF-295 CNS. The growth is 68.9% in the test with SF-539 CNS, 78.6% in the test on UACC-257 melanoma, 72.5% in the test with M14 melanoma and 89.4% in the test with HCT-15 colon.
With `C[C@@H]1C=C2C(=O)O[C@@H]3CC[C@H](C1)[C@]23O`, the growth in the test with K-562 leukemia is 27.5%; in the test with MALME-3M melanoma it was 93.2%; in the test with MDA-MB-231 breast, 89%; in the test with RXF 393 renal, 9.76% (active); with SF-268 CNS it was 93.3%; with SF-295 CNS, 114%. Besides, the growth in the test on SF-539 CNS is 90.8%; in the test on UACC-257 melanoma, 46.8%; in the test with M14 melanoma, 80.2%; with HCT-15 colon, 62.5%.
On to `CCOC(=O)N/N=C\C(C)=N\NC(=O)OCC`, for which the growth was 98.7% with K-562 leukemia; 84.5% in the test with MALME-3M melanoma; 111% in the test on MDA-MB-231 breast; 125% in the test with RXF 393 renal; 105% in the test on SF-268 CNS; 90.9% in the test on SF-295 CNS. In addition, the growth with SF-539 CNS is 99.9%; with UACC-257 melanoma, 92.6%; with M14 melanoma, 100%; with HCT-15 colon it was 99.5%.
Turning to `O=C1NC(=O)N(Cc2ccccc2)CC1Br` (stereo not given), the growth with K-562 leukemia was 37.4%; with MALME-3M melanoma, 77.8%; in the test on MDA-MB-231 breast, 89.3%; with RXF 393 renal, 68%; in the test with SF-268 CNS, 80.2%; with SF-295 CNS, 136%. Besides, the growth in the test on SF-539 CNS was 86.5%; in the test with UACC-257 melanoma it was 82.1%; in the test on M14 melanoma, 11.4%; with HCT-15 colon, 45.2%.
Turning to `CC(C)=NNc1ncnc2c1ncn2C1OC(CO)C(O)C1O` (stereo not given), the growth with K-562 leukemia is 14.8%; with MALME-3M melanoma it was -15.8% (active); with MDA-MB-231 breast it was 19.3%; in the test with RXF 393 renal, 23.1%; with SF-268 CNS, 40.9%; in the test on SF-295 CNS, 8.82% (active). In addition, the growth is 35.3% in the test with SF-539 CNS, 73.9% in the test on UACC-257 melanoma, 35.8% in the test on M14 melanoma and 12.6% in the test on HCT-15 colon.
For `CCOC(=O)C(NC(=O)C(Cl)Cl)C(O)c1ccccc1` (stereo not given), the growth was 87.5% in the test on K-562 leukemia; 108% in the test on MALME-3M melanoma; 98.3% with MDA-MB-231 breast; 78.7% in the test with RXF 393 renal; 99.3% with SF-268 CNS; 76.1% in the test with SF-295 CNS. The growth is 99.5% with SF-539 CNS, 105% in the test with UACC-257 melanoma, 92.6% with M14 melanoma and 117% with HCT-15 colon.
Turning to `COc1cc(-c2cc(/C=C3\C(=O)Nc4ccccc43)[nH]n2)cc(OC)c1OC`, the growth with K-562 leukemia was 31.7%; with MALME-3M melanoma, 1.21% (active); with MDA-MB-231 breast, 49.9%; in the test on RXF 393 renal, 79.3%; in the test on SF-268 CNS it was 74.8%; in the test with SF-295 CNS, 70.6%. For the same compound, the growth is 67.8% in the test with SF-539 CNS, 23% in the test on UACC-257 melanoma, 32.8% with M14 melanoma and 36.9% with HCT-15 colon.
Take `Cn1c([N+](=O)[O-])cnc1/C=C1\Oc2ccccc2C1=O`: the growth in the test on K-562 leukemia was 3.53% (active); with MALME-3M melanoma, -71.1% (active); with MDA-MB-231 breast, -31.7% (active); in the test with RXF 393 renal, -68.9% (active); in the test on SF-268 CNS it was -49% (active); in the test with SF-295 CNS, -1.94% (active). The growth is -43.4% (active) in the test on SF-539 CNS, -57% (active) with UACC-257 melanoma, -43.3% (active) in the test on M14 melanoma and 6.69% (active) with HCT-15 colon.
Turning to `Cc1ccc(NC(=O)Nc2c(Cl)cccc2Cl)cn1`, the growth in the test on K-562 leukemia was 47.7%; in the test on MALME-3M melanoma it was 109%; in the test on MDA-MB-231 breast, 95.4%; in the test with RXF 393 renal, 77.3%; with SF-268 CNS it was 116%; in the test with SF-295 CNS, 117%. In addition, the growth in the test with SF-539 CNS is 97.7%; in the test with UACC-257 melanoma, 99.6%; in the test with M14 melanoma, 96.1%; in the test on HCT-15 colon, 100%.
For `COC(=O)C(C(C[N+](=O)[O-])c1ccccc1)=P(c1ccccc1)(c1ccccc1)c1ccccc1` (stereo not given), the growth in the test with K-562 leukemia is 53.4%; in the test on MALME-3M melanoma, 96%; in the test on MDA-MB-231 breast, 108%; with RXF 393 renal, 85.9%; in the test on SF-268 CNS it was 96.1%; with SF-295 CNS it was 91.6%. Also, the growth in the test with SF-539 CNS is 99.2%; with UACC-257 melanoma it was 91.5%; in the test on M14 melanoma it was 76.3%; with HCT-15 colon it was 88.9%.
In the case of `O=C1C(=O)c2ccccc2C(O)=C1CCCc1ccc(C2CCCCCC2)cc1`, the growth in the test with K-562 leukemia was 23.7%; with MALME-3M melanoma it was 13.5%; in the test with MDA-MB-231 breast, 68.4%; in the test on RXF 393 renal, 68.1%; with SF-268 CNS, 53.9%; with SF-295 CNS, -0.205% (active). Besides, the growth with SF-539 CNS is 37.9%; in the test on UACC-257 melanoma, 44%; with M14 melanoma, 49.3%; in the test on HCT-15 colon, 25.2%.
On to `Cc1ccc(C(=O)N2C/C(=C/c3ccc(F)cc3)C(=O)/C(=C/c3ccc(F)cc3)C2)cc1`, for which the growth with K-562 leukemia was 44.2%; in the test with MALME-3M melanoma, 98.5%; in the test with MDA-MB-231 breast, 83.4%; in the test with RXF 393 renal it was 90.4%; in the test on SF-268 CNS it was 85.2%; in the test with SF-295 CNS it was 92.5%. Moreover, the growth in the test with SF-539 CNS is 93.2%; with UACC-257 melanoma it was 94.4%; in the test on M14 melanoma it was 84.8%; in the test with HCT-15 colon, 95.1%.
